Among the test systems are NCI-H23 lung; NCI-H226 lung; NCI-H322M lung; HOP-62 NSCLC; NCI-H460 lung; A549/ATCC NSCLC; 786-0 renal; DU-145 prostate; K-562 leukemia; MALME-3M melanoma; MDA-MB-231 breast; RXF 393 renal; SF-268 CNS; SF-295 CNS; SF-539 CNS; UACC-257 melanoma; M14 melanoma; COLO 205 colon; HOP-92 NSCLC; NCI-H522 lung.
What all share (experiment): NCI-60 one-dose screen, 48 h (100 = growth as untreated, 0 = no growth, -100 = all killed)
Holding throughout (conditions): 10 µM

This is part of a sample that, as a whole, favours compounds with a hit. Of some 83,000 tested, about 20% had one in any assay.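 A percent growth of 40 corresponds to 60% growth inhibition; 0 means no net growth; -100 means all cells died. Active threshold: below 10.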 A number with no mark means an inactive call. The source made the active and inactive calls.

The values that follow come from PubChem BioAssay (NCI).

In the case of `CN(C)C(C)(C)CC(C)(C)C`, the growth in the assay with NCI-H23 lung is 103%; in the assay on NCI-H226 lung, 99.7%; in the assay with NCI-H322M lung, 116%; in the assay on HOP-62 NSCLC, 104%; in the assay on NCI-H460 lung, 108%; in the assay with A549/ATCC NSCLC it was 108%. The growth in the assay on 786-0 renal is 100%; in the assay with DU-145 prostate, 99.5%; in the assay with K-562 leukemia it was 96.5%; with MALME-3M melanoma, 94.2%; with MDA-MB-231 breast, 101%; with RXF 393 renal it was 103%. Also, the growth is 103% with SF-268 CNS; 104% with SF-295 CNS; 94.1% in the assay with SF-539 CNS; 117% in the assay on UACC-257 melanoma; 105% in the assay with M14 melanoma.

In the case of `O=C(O)/C=C/C(=O)NCc1ccccc1`, the growth with NCI-H23 lung was 107%; in the assay with NCI-H226 lung, 98.4%; with NCI-H322M lung, 93.5%; with HOP-62 NSCLC, 101%; with NCI-H460 lung, 104%; in the assay on 786-0 renal, 98.9%. The growth in the assay with COLO 205 colon is 106%; in the assay with DU-145 prostate, 121%; in the assay with K-562 leukemia, 108%; in the assay on MALME-3M melanoma, 99%; with MDA-MB-231 breast, 125%; with RXF 393 renal, 104%. For the same molecule, the growth with SF-268 CNS is 110%; with SF-295 CNS it was 98.1%; in the assay on SF-539 CNS, 95.7%; with M14 melanoma, 103%.

Regarding `NC(CSC(c1ccccc1)(c1ccccc1)c1ccccc1)C(=O)O` (configuration not stated), the growth is 61.3% in the assay on NCI-H23 lung; 87.6% with NCI-H226 lung; 43.9% in the assay with NCI-H322M lung; 44.5% in the assay with HOP-62 NSCLC; 13.6% in the assay with NCI-H460 lung; 25.7% with A549/ATCC NSCLC. In addition, the growth with 786-0 renal is 49.4%; in the assay with COLO 205 colon, 23.2%; in the assay with DU-145 prostate, 29.9%; in the assay on K-562 leukemia, 14.5%; with MALME-3M melanoma, 51.1%; in the assay on MDA-MB-231 breast it was 4.8% (active). Moreover, the growth in the assay on RXF 393 renal is 3.38% (active); with SF-268 CNS, 43.3%; in the assay on SF-539 CNS, 10.3%; in the assay on UACC-257 melanoma it was 52.3%; with M14 melanoma it was 13.6%.

On to `O=C(NC1CCCCC1)OCc1c(COC(=O)NC2CCCCC2)c(-c2ccc(Cl)c(Cl)c2)n2c1CCC2`, for which the growth in the assay on NCI-H23 lung is 22.7%; with NCI-H226 lung, 2.9% (active); in the assay with NCI-H322M lung, 48.6%; in the assay with HOP-62 NSCLC it was 27.4%; in the assay with HOP-92 NSCLC, -1.46% (active); in the assay on NCI-H522 lung, -23.9% (active). In addition, the growth is 8.95% (active) with 786-0 renal; 31.8% with COLO 205 colon; 20.2% with DU-145 prostate; 10.5% with K-562 leukemia; 31.8% in the assay with MALME-3M melanoma; 42.3% in the assay on MDA-MB-231 breast. For the same molecule, the growth in the assay with RXF 393 renal was -13.6% (active); in the assay with SF-268 CNS it was 29.2%; in the assay on SF-295 CNS it was 24.7%; in the assay on SF-539 CNS, 20.1%; with UACC-257 melanoma, 66.2%; in the assay with M14 melanoma, 21.6%.

Regarding `COc1ccc(C(=O)C(Br)C(Br)C(=O)O)cc1` (configuration not stated), the growth in the assay with NCI-H23 lung was 99.1%; in the assay on NCI-H226 lung, 102%; in the assay on NCI-H322M lung, 94.1%; in the assay on HOP-62 NSCLC, 108%; in the assay on NCI-H460 lung, 104%; in the assay with 786-0 renal, 100%. The growth in the assay on COLO 205 colon is 110%; with DU-145 prostate, 111%; in the assay on K-562 leukemia, 109%; in the assay on MALME-3M melanoma, 109%; in the assay with MDA-MB-231 breast, 111%; in the assay with RXF 393 renal, 106%. Further, the growth in the assay with SF-268 CNS is 108%; in the assay with SF-295 CNS it was 108%; with SF-539 CNS, 99.5%; in the assay on M14 melanoma, 89.2%.

On to `Cc1ccc(CCCC(=O)O)c(C)c1`, for which the growth with NCI-H23 lung was 103%; in the assay on NCI-H226 lung it was 93.4%; in the assay with NCI-H322M lung, 102%; in the assay on HOP-62 NSCLC it was 95.7%; in the assay on NCI-H460 lung it was 102%; in the assay on 786-0 renal it was 99.4%. For the same molecule, the growth with COLO 205 colon is 102%; in the assay on DU-145 prostate, 107%; in the assay with K-562 leukemia, 97.8%; in the assay with MALME-3M melanoma, 105%; in the assay with MDA-MB-231 breast, 108%; in the assay on RXF 393 renal it was 100%. For the same molecule, the growth is 104% in the assay on SF-268 CNS, 98.5% with SF-295 CNS, 96.5% with SF-539 CNS and 107% in the assay on M14 melanoma.

In the case of `C#CCSc1nnnn1-c1ccc(Br)c(C)c1`, the growth in the assay with NCI-H23 lung is 89.7%; in the assay with NCI-H226 lung, 74.6%; with NCI-H322M lung, 107%; with HOP-62 NSCLC, 102%; in the assay on HOP-92 NSCLC, 69.9%; in the assay with NCI-H522 lung, 71.1%. In addition, the growth was 92.8% with A549/ATCC NSCLC; 89.1% in the assay with 786-0 renal; 135% in the assay with COLO 205 colon; 107% in the assay with DU-145 prostate; 86.3% in the assay with K-562 leukemia; 112% in the assay on MALME-3M melanoma. Besides, the growth with MDA-MB-231 breast was 98.4%; in the assay on RXF 393 renal, 68.3%; in the assay on SF-268 CNS, 99.2%; in the assay on SF-295 CNS it was 103%; in the assay with SF-539 CNS it was 89%; in the assay with UACC-257 melanoma it was 83.5%. Besides, the growth in the assay on M14 melanoma is 94.8%.

Turning to `O=C(O)c1ccnc(Br)c1`, the growth with NCI-H23 lung is 97.8%; with NCI-H226 lung it was 92.6%; in the assay on NCI-H322M lung it was 106%; with NCI-H460 lung, 104%; with HOP-92 NSCLC, 96.9%; in the assay on NCI-H522 lung, 105%. Also, the growth in the assay on A549/ATCC NSCLC is 102%; with 786-0 renal it was 102%; in the assay with COLO 205 colon, 107%; with DU-145 prostate, 111%; with K-562 leukemia it was 109%; in the assay on MALME-3M melanoma, 107%. The growth with MDA-MB-231 breast was 115%; with RXF 393 renal, 106%; with SF-268 CNS, 107%; in the assay on SF-295 CNS, 100%; in the assay with SF-539 CNS it was 97.5%; in the assay on UACC-257 melanoma, 104%. Besides, the growth in the assay on M14 melanoma is 107%.

For `O=C(O)[C@@H]1[C@H]2C[C@H]3c4[nH]c5ccccc5c4CCN3C[C@@H]2CC[C@@H]1O`, the growth was 102% in the assay on NCI-H23 lung; 103% with NCI-H226 lung; 110% in the assay with NCI-H322M lung; 121% with NCI-H460 lung; 109% in the assay with HOP-92 NSCLC; 18.2% with NCI-H522 lung. Moreover, the growth in the assay with A549/ATCC NSCLC is 101%; in the assay with 786-0 renal, 76%; with COLO 205 colon, 123%; with DU-145 prostate, 106%; in the assay with K-562 leukemia, 129%; with MALME-3M melanoma, 66.1%. Besides, the growth in the assay with MDA-MB-231 breast is 108%; in the assay with RXF 393 renal, 111%; in the assay with SF-268 CNS, 107%; with SF-295 CNS, 99.2%; in the assay with SF-539 CNS it was 108%; in the assay on UACC-257 melanoma, 105%. In addition, the growth in the assay on M14 melanoma is 91.5%.
